Source: PubChem BioAssay (National Center for Advancing Translational Sciences (NCATS))
FMDV inh – antivirals against foot and mouth disease virus; FMDV antiviral cell-based qHTS; Potency, µM (series often up to 57.9 µM), inactives show top-dose activity change, negative = inhibition, usual class: inhibitors; hit rate 1.2% among 410,000; calls by dose curve; tested in HEK293T cells; further: read-out not given here; on the % scale 0 is the no-effect control and ±100 the full control effect; nearly all actives have a fitted effect of over 45% in size
HCV inhibitor – blocks hepatitis C virus; Huh7.5.1 HCVcc-Cre infection, luciferase reporter, 44 h; Potency, µM (titrated, usually from 41.8 µM), for inactives: at the top dose activity change, negative = inhibition, hits mostly inhibitors; hit rate 3.4% among 340,000; AID 651820; further: on the % scale 0 is the no-effect control and ±100 the full control effect
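HCVcc-Cre virus at an moi near 0.5 was added right after compound to cells cultured 4 h from seeding (1,000 cells/well). Luciferase activity was determined 44 h later, 15 min after substrate addition at RT.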
Sm TGR inh – blocks Schistosoma mansoni thioredoxin glutathione reductase; Potency, µM (highest dose often 114 µM), inactives show top-dose activity change, negative = inhibition, most hits filed as inhibitors; Q962Y6; purified TGR, DTNB reduction, TNB absorbance 405 nm; hit rate 3% among 360,000; AID 485364; further: on the % scale 0 is the no-effect control and ±100 the full control effect; nearly all actives have a fitted effect of over 60% in size
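Kinetic colorimetric format: TGR-catalysed, NADPH-driven DTNB reduction monitored via TNB absorbance. Enzyme dispensed at 20 nM; compound exposure 15 min at room temperature before reaction start.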
RE007 growth inh – less growth of the S. pombe RE007 Vpr strain; hit rate 0.21% among 360,000; S. pombe RE007 Vpr strain, BacTiter-Glo ATP luminescence, 24 h; AID 651644; Potency, µM (highest dose often 92.2 µM), for the others: at the highest dose activity change, negative = less growth, hits mostly inhibitors; active means well fitted falling curve with a large enough effect; inconclusive means small, poorly fitted or top-dose-only effect; inactive means no such curve, though single readings can be large or run the other way; further: on the % scale 0 is the no-effect control and ±100 the full control effect; nearly all actives have a fitted effect of over 50% in size
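Fission yeast RE007 carrying one integrated HIV-1 vpr copy, seeded at OD 0.01 in PMG+AL medium with 23 nL pinned compound. Grown 24 h at 30 degrees; viability read by BacTiter-Glo luminescence after 5 min.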
Lassa entry inh – blocks Lassa virus binding to or entry into cells; AID 540256; Lassa virus pseudotype entry inhibition, cell reporter; Potency, µM (top dose mostly 37.9 µM), inactives show at the highest dose activity change, negative = inhibition, hits mostly inhibitors; hit rate 1.2% among 300,000; calls by dose curve; tested in HEK293 cells; further: on the % scale 0 is the no-effect control and ±100 the full control effect; nearly all actives have a fitted effect of over 50% in size
Marburg entry inh – blocks Marburg virus binding to or entry into cells | Marburg virus pseudotyped entry inhibition, cell reporter | Potency, µM (top dose mostly 37.8 µM), without a hit: at the top dose activity change, negative = inhibition, usual class: inhibitors | hit rate 1.8% among 300,000 | AID 540276; calls by dose curve; tested in HEK293 cells; further: on the % scale 0 is the no-effect control and ±100 the full control effect
HCV inh confirm – confirmation of hepatitis C virus inhibitors | HCVcc-Cre infectious virus cell assay, luciferase, inhibition | Potency, µM (titrated, usually from 41.8 µM), inactives show at the top dose activity, negative = inhibition, hits mostly inhibitors | hit rate 78% among 640 | shares compounds with HCV inhibitor; further: nearly all actives have a fitted effect of over 80% in size
HCV host tox – host cell cytotoxicity counter-screen for HCV inhibitors; shares compounds with HCV inhibitor; HCV host cell line cytotoxicity counterscreen; Potency, µM (highest dose often 41.8 µM), inactives show top-dose activity change, negative = cytotoxicity, most hits filed as inhibitors; hit rate 22% among 640; AID 720576;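 further: 44 h compound exposure; on the % scale 0 is the no-effect control and ±100 the full control effect; nearly all actives have a fitted effect of over 55% in size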
* hit, by the source's call; ? = inconclusive; · = not tested or not shown; [ ] = another dose, or the depositor's remark. This is a sample that favours compounds with a hit; in the whole collection about 7.2% have one here. Unless noted, the call rests on the fitted dose curve; in most records, active means well fitted curve in the direction sought with a large enough effect; inconclusive means small, poorly fitted or top-dose-only effect, or another doubt; inactive means no such curve, though single readings can be large; an effect the other way counts as inactive or inconclusive. Potency means the concentration at half of the fitted maximal effect.

SMILES	FMDV inh	HCV inhibitor	Sm TGR inh	RE007 growth inh	Lassa entry inh	Marburg entry inh	HCV inh confirm	HCV host tox
COc1cc(=O)n2c(c1C(=O)NC(C)c1ccco1)CCN(C(=O)c1cc(C)cc(C)c1)CC2 (stereo unspecified)	28.3%	·	·	·	·	·	·	·
CCC1CCCCN1C(=O)c1cc(COc2ccc3ncccc3c2)on1 (stereo unspecified)	?	3.16µM*	0.6%	-26.9%	?	?	1.77µM*	3.15µM*
CCOC(=O)N1CCC(NC(=O)CCc2c(C)nc3c(c(C)nn3C(C)(C)C)c2C)CC1	?	5.62µM*	-10.4%	-0.9%	?	?	12.5µM*	?
O=C(Cc1csc2ccccc12)NCc1ccc(F)cc1	41.6%	·	-2.3%	·	5.7%[46.1 µM]	10.1%[46.1 µM]	·	·
CSc1ccc(CCNC(=O)c2csc3c2CCCCC3)cc1	10.8%	·	4.9%	·	·	?	·	·
COc1ccc(/C=N/Nc2nc(-c3cccc(S(=O)(=O)N4CCCC4)c3)cs2)c(OC)c1	?	3.98µM*	-6.6%	-21.8%	?	?	9.95µM*	-41.1%
COc1ccc(S(=O)(=O)Nc2cccc(-c3ccc(N4CCCCCC4)nn3)c2)c(OC)c1	29.8%	3.55µM*	-0.1%	5.2%	-29.4%[46.1 µM]	·	19.9µM*	-15.3%
O=C(Nc1nc(-c2ccc(Cl)s2)cs1)c1ccncc1	·	?	-7.0%	3.7%	-21.2%	?	6.28µM*	?
CCCOc1ccc(/C=C/C(=O)NC2CCCCC2)cc1OC	0.3%	?	3.8%	3.0%	3.8%	16.7%	·	·
Cc1cc(C)c2cc(C(=O)N3CCc4ccccc4C3)[nH]c2c1	31.3%	?	8.0%	-13.4%	-20.7%	-20.9%	?	-32.6%
CCOC(=O)c1noc2nc(C)n(CC(=O)Nc3ccc(Br)cc3C)c(=O)c12	-12.2%	·	-3.5%	·	11.9%[46.1 µM]	·	·	·
C=CCn1c(-c2cccs2)nc2ccccc21	-8.9%	?	-1.2%	-27.2%	5.7%	15.3%[46.1 µM]	-28.0%	-35.1%
COc1ccc2oc(=O)c(-c3nnc(NCc4ccco4)s3)cc2c1	3.6%	4.47µM*	?	4.9%	-27.7%	?	-20.5%	?
COc1ccc(C(=O)n2nnc3ccccc32)cc1Br	·	11.3%	?	2.3%	-30.0%	?	·	·
CCCCCNC(=O)c1cn(CC)c2cc(N3CCN(C)CC3)c(F)cc2c1=O	-5.1%	?	-16.3%	3.4%	-25.3%	?	14.1µM*	-28.2%
CCc1ccccc1NC(=O)C(=O)NCCc1sc(-c2cccc(F)c2)nc1C	-9.2%	·	1.7%	·	12.7%[46.1 µM]	·	·	·
COc1ccc(-c2nc(C)c(CCNC(=O)c3cccc(C)c3)s2)cc1OC	31.6%	·	-2.0%	·	-27.4%[46.1 µM]	·	·	·
CC(=O)N1c2ccc(S(=O)(=O)NCC3CCC(C(=O)Nc4cc(C)cc(C)c4)CC3)cc2CC1C (stereo unspecified)	?	·	0.1%	·	?	·	·	·
O=c1c(-c2ccc(O)cc2)coc2cc(O)cc(O)c12	29.6%	0.891µM*	-10.4%	0.9%	?	?	-7.1%	-3.7%
Cc1cc(S(=O)(=O)Nc2ccc3ccccc3c2)c(C)s1	44.2%	?	8.7%	?	-16.2%	?	22.3µM*	?
COc1ccccc1CNC(=O)Cc1csc(NC(=O)Nc2ccccc2OC)n1	-26.9%	?	6.8%	-16.8%	?	?	17.7µM*	51.2%
CN(C)c1ccc(-c2n[nH]c(=S)n2-c2ccccc2)cc1	-7.3%	-4.8%	7.7%	1.0%	-21.7%[46.1 µM]	-23.4%[46.1 µM]	·	·
CN1CCN(c2ncc3nc(-c4cc(F)cc(F)c4)c(=O)n(Cc4cccs4)c3n2)CC1	-6.9%	·	·	·	·	·	·	·
COc1ccc(C(=O)Nc2nc(-c3cccs3)cs2)cc1	0.0%	?	1.9%	?	?	?	22.3µM*	0.0025µM*
COc1cccc(-c2cc3c(c(OC)c2)OCCN(Cc2ccccc2O)C3)n1	-15.0%	·	·	·	·	·	·	·
SMILES	FMDV inh	HCV inhibitor	Sm TGR inh	RE007 growth inh	Lassa entry inh	Marburg entry inh	HCV inh confirm	HCV host tox
Clc1cccc(-c2cc3nc4c(c(N5CCOCC5)n3n2)CCCC4)c1	·	?	13.2%	3.6%	-19.6%	?	14.1µM*	-10.5%
COc1ccc(-n2c(SCC(=O)Nc3cc(C)cc(C)c3)nc3c(oc4ccccc43)c2=O)cc1	0.0%	·	6.1%	·	·	-19.8%[46.1 µM]	·	·
COc1ccc(C(C)=O)cc1CSCc1cc(C(C)=O)ccc1OC	-20.0%	-24.6%	5.3%	2.5%	?	-2.0%	·	·
CCn1c2c(c(=N)c3ccccc31)CCC2	?	8.91µM*	0.4%	-12.9%	-0.6%	-26.1%	25µM*	?
COCCN1C(=O)C2=C(C1=O)C1N(C)c3ccccc3[C@@]13C[C@@H](CO)N=C3N2 (stereo partly specified)	·	·	·	·	·	24.5%[14.2 µM]	·	·
Cn1ncc2c(NCCc3ccccc3)nc(Cl)nc21	-23.7%	?	·	-3.6%	-14.5%	-14.2%	25µM*	-6.8%
COc1ccc(CNC(=O)c2cc3c(=O)n(Cc4ccco4)ccc3nc2C)c(OC)c1	-15.4%	·	-18.7%	·	5.3%[46.1 µM]	·	·	·
CC(C)(C)C1C/C(=C/c2ccccn2)C(=O)/C(=C/c2ccccn2)C1 (stereo unspecified)	3.55µM*	0.891µM*	17.8µM*	-11.0%	·	·	0.995µM*	1.41µM*
COc1cc2nc(SCC(=O)Nc3c(C)cc(C)cc3C)n3nc(CCn4c(C)nc5ccccc54)nc3c2cc1OC	-3.0%	·	-2.5%	·	-4.7%[46.1 µM]	-10.2%[46.1 µM]	·	·
Cn1nnnc1Sc1ncnc2scc(-c3ccc(C#N)cc3)c12	28.2µM*	·	?	·	·	·	25µM*	25µM*
COc1cc(/C=C2\C(=O)NC(=O)N(CCc3ccc(F)cc3)C2=O)ccc1O	?	2.1%	?	18.0%	?	2.9%	·	·
CC(=O)N(C1CC(C)C(C#N)(C#N)C1(C#N)C#N)N(C)C (stereo unspecified)	?	6.31µM*	·	-15.4%	-5.9%	?	-23.9%	24.9%
Cc1cc(Cl)ccc1NC(=O)NC1CCN(S(=O)(=O)c2ccc(F)cc2)CC1	?	4.47µM*	-7.8%	-0.8%	?	-25.8%[46.1 µM]	11.2µM*	21.9%
NC(=S)NN=C1c2ccccc2-c2cc(Br)ccc21	?	?	·	12.0%	-11.5%	?	6.28µM*	-32.6%
COc1ccccc1NS(=O)(=O)c1cc(C(=O)NC2CCN(Cc3ccccc3)CC2)ccc1C	0.0%	5.62µM*	·	-8.5%	·	·	2.8µM*	2.23µM*
Cc1ccc(CNC(=O)CCNS(=O)(=O)c2ccc3c(c2)CCCC(=O)N3)cc1	-19.4%	·	-1.4%	·	21.3%[46.1 µM]	·	·	·
